Compound activity (PubChem)
BAZ2B block: inhibitors of human BAZ2B bromodomain; AlphaScreen BAZ2B-H3K14Ac peptide displacement; actives 4.4% (n = 360,000); Potency, µM (doses to about 114 µM), for inactives: at the top dose activity change, negative = inhibition, actives largely listed as inhibitors; further: on the % scale 0 is the no-effect control and ±100 the full control effect; nearly all actives have a fitted effect of over 60% in size
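Protein-peptide AlphaScreen: BAZ2B 50 nM, b-H3K14Ac 50 nM, 1x PBS pH 7.4 + 0.01% Tween-20. Preincubation 30 min RT; cpd 30 min RT (top 110 uM); beads 20 min RT, light-protected.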
JMJD2A Tudor: inhibitors of human JMJD2A Tudor domain. AlphaScreen JMJD2A-Tudor / H3K4me3 peptide binding. actives 4.4% (n = 390,000). Potency, µM (series often up to 114 µM), for the others: at the top dose activity change, negative = inhibition, actives largely listed as inhibitors. O75164; further: on the % scale 0 is the no-effect control and ±100 the full control effect; nearly all actives have a fitted effect of over 50% in size
G9a inh: inhibitors of human histone lysine methyltransferase G9a; G9a H3K9 monomethylation, AlphaScreen, 2 h; Potency, µM (top dose mostly 102 µM), for the others: top-dose activity, negative = inhibition, actives largely listed as inhibitors; actives 8.8% (n = 350,000); further: on the % scale 0 is the no-effect control and ±100 the full control effect; nearly all actives have a fitted effect of over 75% in size
Target sequence (Q96KQ7 913-1193 limits assumed): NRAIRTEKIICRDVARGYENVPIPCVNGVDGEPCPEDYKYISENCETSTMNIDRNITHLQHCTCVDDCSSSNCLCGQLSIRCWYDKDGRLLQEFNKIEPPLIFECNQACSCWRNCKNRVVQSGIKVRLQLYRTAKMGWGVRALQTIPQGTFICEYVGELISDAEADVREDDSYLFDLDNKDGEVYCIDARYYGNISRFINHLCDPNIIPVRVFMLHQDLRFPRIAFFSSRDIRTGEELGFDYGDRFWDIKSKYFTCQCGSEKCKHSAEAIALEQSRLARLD
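Step 1: enzyme (final 20 nM) with compound, 15 min RT. Step 2: substrate peptide 500 nM and SAM 20 uM, 2 h RT. Step 3: anti-H3K9me1 antibody and AlphaScreen beads, 10 min, then plate read.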
GLS inhibitor: blocks human kidney-isoform glutaminase activity; GLS enzymatic activity, qHTS titration; AID 624170; Potency, µM (highest dose often 45.5 µM), for inactives: at the top dose activity change, negative = inhibition, most hits filed as inhibitors; O94925; actives 0.21% (n = 410,000); further: on the % scale 0 is the no-effect control and ±100 the full control effect
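hKGA in 45 mM KH2PO4 (pH 8.2), 0.02% Tween-20 with compound, then 1mM L-Glutamine (stock as added) plus glutamate oxidase/HRP/Amplex red coupling mix. Fluorescence read initially and after 30 min at RT; signal change reflects glutamate formation.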
HP1b binding inh: HP1-beta chromodomain-methylated histone interaction inhibition; P83916; AlphaScreen HP1-beta / biotin-H3K9me3 peptide binding; Potency, µM (titrated, usually from 114 µM), for the others: at the highest dose activity change, negative = inhibition, usual class: inhibitors; actives 0.56% (n = 390,000); AID 540317; further: nearly all actives have a fitted effect of over 70% in size
Target sequence (P83916 whole entry, looked up): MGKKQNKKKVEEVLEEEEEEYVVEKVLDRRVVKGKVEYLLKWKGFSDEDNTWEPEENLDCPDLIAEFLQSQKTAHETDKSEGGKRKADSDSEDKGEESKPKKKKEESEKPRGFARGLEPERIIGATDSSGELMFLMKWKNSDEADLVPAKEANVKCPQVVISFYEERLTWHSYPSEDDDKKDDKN
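AlphaScreen: HP1-beta (50 nM) preformed 30 min with biotin-H3(1-18)K9me3 peptide (50 nM) in PBS pH 7.4, 0.01% Tween-20. Compound added for 30 min at RT, then streptavidin donor/nickel chelate acceptor beads (10 ug/mL) for 30 min.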
Starred values were filed as active, the others as inactive; ? = inconclusive; . = no result given; [ ] = another dose, or the depositor's remark. Shown are actives, neighbours in structure and some others; about 10% of the full set was active somewhere. The call rests on the fitted dose curve; in most records, active means well fitted curve in the direction sought with a large enough effect; inconclusive means small, poorly fitted or top-dose-only effect, or another doubt; inactive means no such curve, though single readings can be large; an effect the other way counts as inactive or inconclusive. Potency means the concentration at half of the fitted maximal effect.

SMILES	BAZ2B block	JMJD2A Tudor	G9a inh	GLS inhibitor	HP1b binding inh
CCOC(=O)/C(=N/Nc1ccccc1)N1CCCc2ccccc21	?	-22%	?	44%	12%
Cc1sc2nc(C(C)Sc3nnc(C)n3-c3ccccc3)[nH]c(=O)c2c1C (stereo not given)	0%	.	?	.	.
CC(=O)Nc1ccc(N/C(C)=C/C(=O)c2cccnc2)cc1	-8%	-3%	-3%[59 µM]	9%	29%
CCc1[nH]c(=O)[nH]c1C(C)S(=O)(=O)c1ccc(C)cc1 (stereo not given)	-19%	-27%	1.6µM*	-6%	?
NS(=O)(=O)c1ccc(Nc2nc(-c3ccc(O)cc3O)cs2)cc1	?	-23%	1%[59 µM]	16%	-16%
CCOC(=O)c1oc2ccc(CNC3CCCCC3)c(Cl)c2c1C	?	4µM*	10µM*	11%	?
N.N.O=C(O)C1(C(=O)O)CCC1.[Pt+2]	.	.	0.28µM*	.	.
COc1ccc(C(=S)N2CCN(c3ccccc3C)CC2)cc1	-28%	-30%	8.9µM*	-1%	-10%
Cc1ccc(NC(=O)c2cc(C)on2)cc1	-1%	3%	?	8%	15%
Cc1cccc2sc(N(CCCN(C)C)C(=O)c3ccc4ncsc4c3)nc12	-37%	?	32µM*	0%	-5%[57 µM]
COCCSc1nnc(NS(=O)(=O)c2ccc(F)cc2)s1	-27%	-12%	32µM*	3%	36%
O=Cc1ccc(C(=O)OCC(=O)N2CCCC2)cc1	11%	5%	18%	-1%	29%
O=[N+]([O-])c1cc(Cl)cc(/C=N/Nc2nc3ccccc3s2)c1O	6.3µM*	-25%[11.4 µM]	.	0%	?
CC(=O)Nc1ccc(S(=O)(=O)Nc2nc3cc4c(cc3nc2Cl)OCCO4)cc1	-7%	-17%	.	50%	15%
CC(C)(C)C(=O)Nc1cc(S(=O)(=O)N2CCCCC2)ccc1N1CCCCC1	2%	-21%	40µM*	-10%	28%
CC(C)C(=O)NC1CC(=O)N(c2ccc3c(c2)OCCO3)C1 (stereo not given)	3%	-12%	-12%[59 µM]	3%	59%
CCN1CCCC(OC(=O)C(c2ccccc2)c2ccccc2)C1 (stereo not given)	5%	-27%	-27%[59 µM]	-5%	-3%
N#Cc1cccc(NC(=O)c2ccc3c(c2)N(Cc2cccc(Cl)c2)C(=O)c2ccccc2S3(=O)=O)c1	-16%	-18%	-1%[59 µM]	-4%	18%
Cc1ccc(NC(=O)N2CCN(c3ncccc3C(F)(F)F)CC2)cc1	2%	0%	13%	3%	-7%
Cc1cccc(C)c1NC(=O)C1(N(Cc2ccco2)C(=O)CC2NC(=O)NC2=O)CCCCC1 (stereo not given)	4%	-6%	-3%[12.7 µM]	12%	52%
O=C(Cn1ncc(Cl)c(Cl)c1=O)NC(=O)NC1CCCCC1	.	-26%	.	2%	9%
Cc1cc(=O)[nH]c(SCC(=O)NC(c2ccccc2)c2ccccc2)n1	.	-3%	-4%	-16%	19%
Cc1ccc(C)c(NC(=S)Nc2cccnc2)c1	-17%	-9%	30%[59 µM]	-14%	16%
C[C@H]1c2cccc(O)c2C(O)=C2C(=O)[C@]3(O)C(O)=C(C(N)=O)C(=O)[C@@H](N(C)C)C3[C@@H](O)C21 (stereo not given in full)	10µM*	22µM*	10µM*	42%	11%
CC(C)(C)c1csc(NC(=O)c2cccnc2)n1	?	-17%	20%[59 µM]	-10%	28%
SMILES	BAZ2B block	JMJD2A Tudor	G9a inh	GLS inhibitor	HP1b binding inh
CCOC(=O)c1sc2ccccc2c1S(=O)(=O)NCc1ccccc1OC	4%	-9%	3%[59 µM]	4%	32%
CC(=O)c1cccc(NC(=O)Nc2c(C)n(C)n(-c3ccccc3)c2=O)c1	-2%	-13%	2%[59 µM]	12%	17%
Cc1ccc(C2(C)NC(=O)N(CC(=O)Nc3ccc(Cl)c(S(=O)(=O)N4CCCCC4)c3)C2=O)cc1 (stereo not given)	-2%	-27%	40µM*	-1%	16%
Cc1ccnc(Nc2nc(-c3ccccc3)cs2)c1	-19%	-9%	-2%	-2%	67%
Cc1coc2c1C(=O)C(=O)c1c-2ccc2c1CCCC2(C)C	7.9µM*	45µM*	2.2µM*	-4%	?
COC(=O)c1ccccc1-c1ccc(/C=C2\C(=O)N(c3ccccc3)N=C2c2ccccc2)o1	3.2µM*	?	7.1µM*	2%	1.4µM*
Cc1nc2ccc(NC(=O)c3ccc(S(=O)(=O)N(C)C)cc3)cc2s1	-4%	-8%	-31%	6%	34%
O=C(CNc1ccc(Br)cc1)c1ccc(O)cc1	1%	?	45µM*	0%	-13%
O=C(CSc1ccc(Cl)cc1)Nc1nnc(-c2ccco2)o1	50µM*	?	-38%	3%	47%
O=C(Nc1ccccc1)c1cn(-c2ccccc2)nc1-c1ccccc1	-29%	-19%	-30%[59 µM]	-1%	1%
CN1CCN(CCOc2ccc(Cl)c(Cl)c2)CC1	50µM*	0.79µM*	10µM*	1%	16µM*
CCCCNC(=O)c1ccc(Cn2c(=S)[nH]c3c([nH]c4ccc(OC)cc43)c2=O)cc1	-5%	-32%	-19%	-2%	16%
Cc1ccc(/C=N/NS(=O)(=O)c2ccc([N+](=O)[O-])cc2)o1	-10%	-10%[57.1 µM]	13%[59 µM]	25%	50%
Cc1ccc2nc(NC(=O)C3CCCN3C(=O)OC(C)(C)C)sc2c1 (stereo not given)	-14%	-7%	-4%	-1%	17%
CCCNC(=O)CN1C(=O)COc2ccc(S(=O)(=O)N3CCC(C)CC3)cc21	3%	8%	0%[59 µM]	-8%	34%
CCOc1ccc(CCNC(=O)c2nnc(Cc3ccc(F)cc3)o2)cc1OCC	-6%	-8%	-2%	1%	63%
COc1cc(NCCC(=O)c2cccs2)c(OC)cc1Cl	40µM*	40µM*	7.9µM*	-15%	56µM*
Cc1ccc(-c2csc(N3CCN(c4cc5c(cc4Cl)nc(-c4ccncc4)n5CCN4CCCCC4)CC3)n2)cc1	?	?	22µM*	-26%	-5%
COc1cccc(NC(=S)N(CCCN2CCCC2)Cc2cccn2Cc2ccc(Cl)cc2)c1	-38%	45µM*	40µM*	-4%	?
O=C(c1ccc(-c2cccc(Cl)c2)o1)N1CCN(c2ccc([N+](=O)[O-])cc2)CC1	0%	40µM*	4%[59 µM]	-29%	-9%
S=C(Nc1cccc(Cl)c1)N(CCCN1CCCC1)Cc1cccn1Cc1ccc(Cl)cc1	?	32µM*	35µM*	0%	-18%
